For some assays here: Entries with a potency or affinity are not part of this list.
What was measured:
Parameters in all cases: scale not given: direction of the effect not stated beside the values
[1] = molecular target: Protein translocase subunit SecA (Escherichia coli (strain K12)) (UniProt P10408); experiment: Assay to Identify E. coli SecA ATPase Inhibitors; assay type: functional; conditions: 30 µM
[2] = molecular target: T1, Ubiquitin-activating enzyme e1, putative (Leishmania donovani (strain BPK282A1)) (UniProt E9BSI1); experiment: Leishmania donovani Ubiquitin Activating Enzyme (LdE1); assay type: functional; conditions: 30 µM
T1 sequence (whole entry): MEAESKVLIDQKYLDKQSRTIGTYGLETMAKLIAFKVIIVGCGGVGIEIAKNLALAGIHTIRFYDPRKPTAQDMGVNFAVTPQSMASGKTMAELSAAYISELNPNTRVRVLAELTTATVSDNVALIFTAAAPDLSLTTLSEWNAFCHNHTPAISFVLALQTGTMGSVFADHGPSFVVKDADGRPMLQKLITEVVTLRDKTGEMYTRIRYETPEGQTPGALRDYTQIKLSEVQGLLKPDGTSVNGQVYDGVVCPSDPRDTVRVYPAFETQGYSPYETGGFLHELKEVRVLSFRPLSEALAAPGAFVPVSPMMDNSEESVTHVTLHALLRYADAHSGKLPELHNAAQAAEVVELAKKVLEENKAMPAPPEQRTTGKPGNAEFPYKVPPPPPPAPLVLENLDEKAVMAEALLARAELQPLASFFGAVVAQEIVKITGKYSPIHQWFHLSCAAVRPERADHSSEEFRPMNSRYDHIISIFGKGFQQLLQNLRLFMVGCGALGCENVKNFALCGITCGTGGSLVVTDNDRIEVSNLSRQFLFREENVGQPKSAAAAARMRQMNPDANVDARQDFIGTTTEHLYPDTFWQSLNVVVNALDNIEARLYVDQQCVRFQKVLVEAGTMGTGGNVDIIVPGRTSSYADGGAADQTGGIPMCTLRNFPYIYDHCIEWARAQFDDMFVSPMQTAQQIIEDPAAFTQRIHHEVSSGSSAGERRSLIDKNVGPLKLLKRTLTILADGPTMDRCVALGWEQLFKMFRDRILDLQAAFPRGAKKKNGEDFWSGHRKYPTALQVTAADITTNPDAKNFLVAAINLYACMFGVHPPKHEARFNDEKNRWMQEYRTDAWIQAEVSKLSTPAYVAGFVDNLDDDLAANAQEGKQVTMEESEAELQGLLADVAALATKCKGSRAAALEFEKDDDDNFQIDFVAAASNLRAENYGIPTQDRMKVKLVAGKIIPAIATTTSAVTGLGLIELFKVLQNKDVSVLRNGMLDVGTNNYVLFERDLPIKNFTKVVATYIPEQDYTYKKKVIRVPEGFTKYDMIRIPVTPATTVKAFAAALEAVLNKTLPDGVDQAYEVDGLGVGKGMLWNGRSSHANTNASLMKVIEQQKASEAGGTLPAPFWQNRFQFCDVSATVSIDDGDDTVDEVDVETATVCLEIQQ

[3] = molecular target: AMP-activated protein kinase, AMPK (Homo sapiens) (UniProt P54646+O43741+P54619+Q9UGJ0+Q9Y478+Q13131+Q9UGI9); experiment: AMP-dependent Kinase enzyme assay. An in vitro enzyme assay that detects ADP turnover that is directly proportional to AMPK activity. This uses naive AMPK that is activated during the assay with MK-8722; assay type: functional; conditions: 30 µM
[4] = molecular target: Sialic acid-binding Ig-like lectin 9 (Homo sapiens) (UniProt Q9Y336); experiment: Hs-Siglec9 ALPHAscreen SOP 20170721; conditions: 10 µM
Sequence of Sialic acid-binding Ig-like lectin 9 (Homo sapiens) (Q9Y336 whole entry): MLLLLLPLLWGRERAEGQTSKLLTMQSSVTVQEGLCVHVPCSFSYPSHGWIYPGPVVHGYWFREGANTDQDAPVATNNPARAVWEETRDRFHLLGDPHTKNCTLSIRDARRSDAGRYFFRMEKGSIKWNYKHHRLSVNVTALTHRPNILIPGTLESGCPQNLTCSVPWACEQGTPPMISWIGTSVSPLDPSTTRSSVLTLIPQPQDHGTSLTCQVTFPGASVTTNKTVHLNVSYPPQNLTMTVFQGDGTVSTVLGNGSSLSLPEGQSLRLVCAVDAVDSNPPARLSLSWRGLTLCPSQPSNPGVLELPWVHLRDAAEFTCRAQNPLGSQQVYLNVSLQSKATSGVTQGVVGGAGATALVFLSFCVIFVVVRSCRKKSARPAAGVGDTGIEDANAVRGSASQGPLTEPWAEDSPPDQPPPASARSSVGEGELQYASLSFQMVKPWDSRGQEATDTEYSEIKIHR

Trypanosoma cruzi = experiment: Trypanosoma cruzi phosphomannomutase and mannose-1-phosphate guanylyltransferase assay; assay type: functional; conditions: 10 µM
[5] = molecular target: T2, Arginase-2, mitochondrial (Homo sapiens) (UniProt P78540); experiment: in vitro enzyme assay to detect the production of urea directly proportional to the activity of Arginase II; assay type: functional; conditions: 33.3 µM; further: in the data most compounds retested in dose-response had high values
T2 sequence (whole entry): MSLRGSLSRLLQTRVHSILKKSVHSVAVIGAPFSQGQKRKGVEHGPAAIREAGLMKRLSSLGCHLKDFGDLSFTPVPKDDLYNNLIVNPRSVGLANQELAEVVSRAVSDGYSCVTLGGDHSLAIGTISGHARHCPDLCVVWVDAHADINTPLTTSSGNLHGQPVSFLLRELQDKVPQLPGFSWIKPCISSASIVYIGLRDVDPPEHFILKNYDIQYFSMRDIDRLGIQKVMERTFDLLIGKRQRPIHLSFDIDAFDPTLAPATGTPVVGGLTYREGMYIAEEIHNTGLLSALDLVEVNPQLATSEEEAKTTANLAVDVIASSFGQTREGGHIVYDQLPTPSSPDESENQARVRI

[6] = molecular target: T3, Proteasome subunit beta (Trypanosoma cruzi) (UniProt O96673); experiment: Trypanosoma cruzi proteasome chymotrypsin-like activity (TcProtChymo) assay.; further: in the data most compounds retested in dose-response had high values; assay type: functional; conditions: 9.37 µM
T3 sequence (whole entry): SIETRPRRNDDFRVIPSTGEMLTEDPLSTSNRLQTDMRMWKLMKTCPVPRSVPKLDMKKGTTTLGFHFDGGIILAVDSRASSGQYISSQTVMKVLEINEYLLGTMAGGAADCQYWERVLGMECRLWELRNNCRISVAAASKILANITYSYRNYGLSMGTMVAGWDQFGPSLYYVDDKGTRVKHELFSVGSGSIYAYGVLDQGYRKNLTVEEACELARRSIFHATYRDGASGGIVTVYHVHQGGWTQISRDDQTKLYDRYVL

Homo sapiens = species on record: Homo sapiens; experiment: To identify inhibition of the IFN signalling (Jak-Stat) pathway via expression of an eGFP reporter gene under the control of an IFN-stimulated response element (ISRE) containing MxA promoter.; assay type: functional; conditions: 30 µM
[7] = molecular target: T4, Tyrosyl-tRNA synthetase, putative (Trypanosoma cruzi (strain CL Brener)) (UniProt Q4DSP6); experiment: Trypanosoma cruzi tyrosyl tRNA synthetase (TcYRS) _High Tyrosine SOP; assay type: functional; conditions: 30 µM; further: in the data most compounds retested in dose-response had high values
T4 sequence (whole entry): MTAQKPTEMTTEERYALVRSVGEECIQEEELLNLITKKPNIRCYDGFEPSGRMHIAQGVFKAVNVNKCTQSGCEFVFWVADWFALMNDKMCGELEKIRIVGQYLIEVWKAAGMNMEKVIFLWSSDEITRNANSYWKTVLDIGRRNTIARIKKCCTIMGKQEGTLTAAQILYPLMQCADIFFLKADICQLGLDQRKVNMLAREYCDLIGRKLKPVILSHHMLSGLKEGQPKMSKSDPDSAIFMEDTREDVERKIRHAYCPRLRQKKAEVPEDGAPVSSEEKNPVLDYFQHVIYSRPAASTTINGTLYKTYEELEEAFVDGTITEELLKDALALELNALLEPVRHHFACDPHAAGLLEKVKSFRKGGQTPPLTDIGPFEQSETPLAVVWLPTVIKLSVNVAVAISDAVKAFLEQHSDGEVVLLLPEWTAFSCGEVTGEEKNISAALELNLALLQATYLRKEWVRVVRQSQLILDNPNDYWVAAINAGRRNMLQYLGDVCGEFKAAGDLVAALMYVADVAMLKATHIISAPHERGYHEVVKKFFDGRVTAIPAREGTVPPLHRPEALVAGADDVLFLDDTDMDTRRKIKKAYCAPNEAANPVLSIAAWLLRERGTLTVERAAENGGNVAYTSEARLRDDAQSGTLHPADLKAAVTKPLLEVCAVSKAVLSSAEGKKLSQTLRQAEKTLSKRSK

[8] = molecular target: T4, Tyrosyl-tRNA synthetase, putative (Trypanosoma cruzi (strain CL Brener)); experiment: Trypanosoma cruzi tyrosyl tRNA synthetase (TcYRS) SOP; assay type: functional; conditions: 30 µM
[9] = molecular target: Chromo domain-containing protein 1 (Saccharomyces cerevisiae (strain ATCC 204508 / S288c) (Baker's yeast)) (UniProt P32657); experiment: ScCHD-1 Enzyme Inhibition Assay; assay type: functional; conditions: 30 µM; further: in the data most compounds retested in dose-response had high values
Sequence of Chromo domain-containing protein 1 (Saccharomyces cerevisiae (strain ATCC 204508 / S288c) (Baker's yeast)) (P32657 whole entry, the tested form may be a part): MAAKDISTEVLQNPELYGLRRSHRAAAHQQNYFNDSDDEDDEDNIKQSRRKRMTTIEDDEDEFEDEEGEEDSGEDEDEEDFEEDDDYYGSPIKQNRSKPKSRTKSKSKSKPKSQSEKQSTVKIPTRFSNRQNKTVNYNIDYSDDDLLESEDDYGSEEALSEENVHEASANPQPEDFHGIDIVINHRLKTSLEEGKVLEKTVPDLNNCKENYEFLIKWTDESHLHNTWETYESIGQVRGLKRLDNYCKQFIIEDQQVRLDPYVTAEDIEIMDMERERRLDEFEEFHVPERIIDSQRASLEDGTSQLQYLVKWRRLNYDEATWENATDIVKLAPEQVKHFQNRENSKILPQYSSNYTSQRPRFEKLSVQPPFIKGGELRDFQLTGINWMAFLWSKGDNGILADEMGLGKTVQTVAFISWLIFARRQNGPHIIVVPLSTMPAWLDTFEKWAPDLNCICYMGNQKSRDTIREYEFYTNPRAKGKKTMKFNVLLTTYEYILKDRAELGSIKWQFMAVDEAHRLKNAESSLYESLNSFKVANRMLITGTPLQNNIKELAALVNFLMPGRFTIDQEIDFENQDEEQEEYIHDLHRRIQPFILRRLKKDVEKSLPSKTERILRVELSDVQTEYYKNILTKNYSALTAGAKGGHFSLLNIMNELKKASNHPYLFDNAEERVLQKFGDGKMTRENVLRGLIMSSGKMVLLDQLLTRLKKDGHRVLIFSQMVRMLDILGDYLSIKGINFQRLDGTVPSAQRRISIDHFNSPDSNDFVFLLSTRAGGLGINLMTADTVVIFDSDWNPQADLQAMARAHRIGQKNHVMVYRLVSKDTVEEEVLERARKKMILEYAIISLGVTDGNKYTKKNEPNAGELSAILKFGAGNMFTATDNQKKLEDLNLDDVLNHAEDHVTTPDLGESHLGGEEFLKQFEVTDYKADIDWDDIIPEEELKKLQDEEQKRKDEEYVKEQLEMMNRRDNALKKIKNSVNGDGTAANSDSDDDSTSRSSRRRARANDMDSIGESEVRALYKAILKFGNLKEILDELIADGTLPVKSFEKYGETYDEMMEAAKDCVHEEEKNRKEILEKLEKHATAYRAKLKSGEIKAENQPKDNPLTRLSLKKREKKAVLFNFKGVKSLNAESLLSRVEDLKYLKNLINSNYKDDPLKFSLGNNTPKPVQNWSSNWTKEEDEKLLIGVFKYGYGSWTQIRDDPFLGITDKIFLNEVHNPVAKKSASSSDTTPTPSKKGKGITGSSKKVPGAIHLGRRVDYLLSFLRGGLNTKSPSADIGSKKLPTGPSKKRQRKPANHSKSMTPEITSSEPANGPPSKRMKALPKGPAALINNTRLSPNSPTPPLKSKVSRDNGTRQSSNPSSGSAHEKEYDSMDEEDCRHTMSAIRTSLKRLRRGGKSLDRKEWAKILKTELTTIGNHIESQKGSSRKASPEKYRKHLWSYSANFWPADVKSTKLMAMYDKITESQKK

Sequence of Protein translocase subunit SecA (Escherichia coli (strain K12)) (P10408 whole entry): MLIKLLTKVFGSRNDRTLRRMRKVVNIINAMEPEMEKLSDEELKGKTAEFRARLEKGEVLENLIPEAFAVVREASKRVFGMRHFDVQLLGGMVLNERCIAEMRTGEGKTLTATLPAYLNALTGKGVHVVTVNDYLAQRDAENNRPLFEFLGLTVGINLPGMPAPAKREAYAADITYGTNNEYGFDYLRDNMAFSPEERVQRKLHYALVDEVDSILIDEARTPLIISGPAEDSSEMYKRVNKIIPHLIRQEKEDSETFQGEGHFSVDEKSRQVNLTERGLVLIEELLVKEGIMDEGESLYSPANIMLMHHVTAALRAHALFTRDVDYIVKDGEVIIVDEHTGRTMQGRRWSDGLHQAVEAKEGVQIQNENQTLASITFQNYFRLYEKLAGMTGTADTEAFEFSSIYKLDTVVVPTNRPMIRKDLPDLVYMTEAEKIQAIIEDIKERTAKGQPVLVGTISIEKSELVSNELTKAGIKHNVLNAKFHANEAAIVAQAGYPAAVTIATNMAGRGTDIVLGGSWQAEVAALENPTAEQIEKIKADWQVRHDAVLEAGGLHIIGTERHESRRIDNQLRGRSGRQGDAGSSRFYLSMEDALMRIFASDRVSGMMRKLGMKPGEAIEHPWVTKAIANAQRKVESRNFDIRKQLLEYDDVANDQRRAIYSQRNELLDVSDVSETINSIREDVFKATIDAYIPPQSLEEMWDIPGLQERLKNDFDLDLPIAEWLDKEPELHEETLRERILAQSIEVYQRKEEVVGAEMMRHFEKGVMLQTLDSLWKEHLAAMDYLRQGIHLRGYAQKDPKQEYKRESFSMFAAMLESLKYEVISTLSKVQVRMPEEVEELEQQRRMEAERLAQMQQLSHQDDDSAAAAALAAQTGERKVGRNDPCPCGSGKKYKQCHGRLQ

| Compound | Percent Effect [1] [%] | Percent Effect [2] [%] | Percent Effect [3] [%] | Percent Effect [4] [%] | Percent Effect (Trypanosoma cruzi) [%] | Percent Effect [5] [%] | Percent Effect [6] [%] | Percent Effect (Homo sapiens) [%] | Percent Effect [7] [%] | Percent Effect [8] [%] | Percent Effect [9] [%] |
| --- | --- | --- | --- | --- | --- | --- | --- | --- | --- | --- | --- |
| c1ccc(CN2CCCC(c3nccnc3-n3ccnc3)C2)cc1 (configuration not stated) | -1.15 | 10.7 | 4.45 | -1.75 | 0.591 | -0.233 | 14.5 | 7.14 | 5.32 | 6.41 | -0.742 |
| COc1ccc(CN2CCC(O)CC2)c(OC)c1 | -2.06 | 0 | -1.5 | 2.82 | 1.93 | -1.91 | 4.83 | 13.4 | 2.65 | 9.76 | -0.716 |
| Cn1cc(CN2CCCN(C(=O)c3ccc4c(c3)COC4)CC2)cn1 | -5.64 | 18.4 | -1.04 | 13.2 | -3.27 | -2.16 | 12.6 | 8.45 | 7.39 | 11.1 | -0.916 |
| CC(C)Cc1noc(CN2CCOC(Cn3cncn3)C2)n1 (configuration not stated) | -1.12 | 10.8 | 2.5 | -4.71 | -6.22 | 4.25 | 0.718 | 16.7 | 0 | 13.4 | -0.689 |
| O=C(c1cncc(N2CCC3(CCNCC3)CC2)n1)N1CCCC1 | -4.3 | 18.7 | 1.16 | 15.6 | 5.94 | 33.9 | 23.7 | 12.9 | 7.1 | 21 | -13.4 |
| Cc1ccoc1C(=O)N1CCO[C@H]2[C@H](OCCN(C)C)CC[C@@H]21 | 0.717 | 5.33 | 0.186 | 15.6 | -2.7 | -56.5 | 5.98 | -12.8 | 2.08 | 10 | -3.32 |
| CC(NC(=O)NCCCn1cccn1)c1cccnc1 (configuration not stated) | -4.3 | -2.67 | -0.757 | -5.85 | -4.77 | -3.12 | 7.85 | 1.99 | -1.64 | -6.17 | 6.57 |
| CN(C)c1cc(CNC(=O)c2ccc(=O)[nH]n2)ccn1 | -2.65 | 18.2 | -1.88 | -14.6 | 3.82 | -2.32 | 17.9 | 4.06 | 9.52 | 30.6 | -19.7 |
| O=C(NCC(F)F)N1CCC(n2ccc(C(F)(F)F)n2)CC1 | -2.09 | 5.48 | -1.59 | 3.79 | 5.09 | 8.64 | 10.3 | 0.988 | 2.15 | 7.5 | -4.48 |
| Cc1nc(C)n(C2CCCN(C(=O)c3ccccc3C)C2)n1 (configuration not stated) | -0.244 | 18.2 | -0.257 | -8.82 | -0.881 | 7.37 | 12.5 | 12.5 | 7.62 | 11.8 | -10 |
| O=C(c1cccnc1)N1C[C@@H]2CC[C@H](C1)N(Cc1cccc(Cl)c1F)C2 | -2.44 | 8.22 | 11.4 | 4.43 | -0.588 | 5 | 10.8 | 8.1 | 9.68 | 22.5 | -3.1 |
| Cn1cnnc1C1CCCN(C(=O)NCCc2ccccc2F)C1 (configuration not stated) | -3 | 10.4 | -0.267 | -7.57 | 5.97 | 6.53 | 6.71 | 11.1 | 3.81 | 14.1 | -9.4 |
| CCc1ccc(S(=O)(=O)Nc2cc(OC)c(OC)cc2C(=O)O)s1 | -4.39 | 13.2 | 5.52 | -13.6 | -8.12 | 2.16 | 8.54 | 8.65 | -7.39 | -1.24 | -5.49 |
| CCn1cc(NC(=O)NCC(c2cccs2)N(C)C)cn1 (configuration not stated) | 0.424 | 18.4 | -2.49 | 5.82 | -3.76 | -3.83 | 7.69 | 2.58 | 5.39 | 19.5 | -7.09 |
| O=C(c1ccc(Br)s1)N1CCN(Cc2ccc(OC(F)(F)F)cc2)CC1 | -0.131 | -13.7 | 41.1 | 2.45 | -3.72 | -1.82 | 19 | 8.24 | 1.07 | -2.5 | -11.7 |
| Clc1ccccc1C1(c2ccnc(CC3CC3)n2)CCNCC1 | -2.96 | -7.79 | -1.73 | 13.8 | 6.59 | -80 | 13.1 | -7.99 | 8.6 | 16.1 | -0.745 |
| Cc1[nH]ccc1C(=O)N1CCC(c2nnc(Cn3ccnc3)n2C)CC1 | -1.99 | 8.22 | -2.31 | 4.71 | -4.56 | -4.79 | 15.3 | 22.3 | 6.25 | 16.1 | 0.967 |
| Cc1cc(C(F)(F)F)nn1CC(C)C(=O)Nc1ccncc1 (configuration not stated) | -6.4 | 6.67 | -0.198 | 8.65 | 0.786 | -2.64 | 10.9 | 19.9 | 1.06 | -12.8 | -5.12 |
| CN1CCOC(CNCc2nc(-c3ccccc3)cs2)C1 (configuration not stated) | -3.28 | -12.7 | -8.45 | 1.64 | 5.95 | -1.9 | 1.39 | -25.8 | 1.48 | 1.27 | 4.02 |
| Cc1ccc2c(c1)CN(C(=O)C1CCCCC1)C(CN(C)C)CO2 (configuration not stated) | -4.37 | 12.2 | 11.3 | -8.18 | -4.54 | -4.41 | 12 | 8.85 | 3.23 | 9.09 | -13.3 |
| c1csc(CN2CCn3c(Cn4cncn4)cnc3C2)n1 | -3.71 | 2.67 | 12.1 | 4.38 | -0.984 | 4.43 | 6.08 | -18.1 | 2.13 | 1.28 | -1.62 |
| Cn1cc(C(=O)NC[C@@H]2OC[C@H]3CN(Cc4ccco4)CC[C@H]32)cn1 | 1.17 | 8.22 | -8.23 | 6.71 | 5.75 | -2.79 | 8.3 | 17 | 3.12 | 11.1 | -3.21 |
